Only some compounds are listed: those with a hit (about 1% of all), similar ones and a draw of the others.
cardiac RTF act – increases calcium sensitivity of human cardiac regulated thin filaments; IANBD-labeled TnC RTF fluorescence at EC20 calcium; 0% EC20 calcium, 100% full calcium; AID 493008; P19429+P45379; activation, % at 7.2 µM; hit rate 0.24% among 340,000;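 active = activation above the mean over all tested compounds plus 3 SD, cut at about 30% in these data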;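 also: rise in fluorescence read as greater calcium sensitivity of cardiac thin filaments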
Keap1 Nrf2 FP – disrupts human Keap1 binding to Nrf2 peptide. Q14145. inhibition, % at 9.4 µM. Keap1 Kelch-Nrf2 peptide fluorescence polarization, 1536-well. hit rate 0.15% among 340,000; in the data active = inhibition above about 12%;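 also: human Keap1 Kelch domain with fluorescein labeled Nrf2 9mer peptide probe; 0% = neutral control wells and 100% = peptide positive control; higher means more block of Keap1 binding to Nrf2 peptide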
Target sequence (Q14145 whole entry, looked up, the tested form may be a part): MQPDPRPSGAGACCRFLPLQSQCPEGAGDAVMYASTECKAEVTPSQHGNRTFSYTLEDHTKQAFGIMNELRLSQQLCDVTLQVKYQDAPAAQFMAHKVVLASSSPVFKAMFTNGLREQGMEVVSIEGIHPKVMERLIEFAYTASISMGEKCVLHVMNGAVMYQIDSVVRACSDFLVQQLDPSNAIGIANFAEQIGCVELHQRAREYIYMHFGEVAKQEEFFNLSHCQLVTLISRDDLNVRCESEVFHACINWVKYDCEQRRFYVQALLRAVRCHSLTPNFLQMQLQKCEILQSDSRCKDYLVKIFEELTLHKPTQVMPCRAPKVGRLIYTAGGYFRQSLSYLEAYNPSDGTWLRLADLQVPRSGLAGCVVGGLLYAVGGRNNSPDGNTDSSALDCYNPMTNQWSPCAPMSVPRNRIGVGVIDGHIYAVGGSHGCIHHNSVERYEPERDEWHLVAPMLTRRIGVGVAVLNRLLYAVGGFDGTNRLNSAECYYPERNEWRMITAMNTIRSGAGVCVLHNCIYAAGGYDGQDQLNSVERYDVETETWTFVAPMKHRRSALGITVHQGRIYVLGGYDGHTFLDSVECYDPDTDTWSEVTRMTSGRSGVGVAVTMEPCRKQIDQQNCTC
LANA-H2B inh – blocks KSHV LANA binding to histone H2A/H2B; AID 2629; hit rate 0.6% among 320,000; cell-free LANA-H2A/H2B peptide, fluorescence polarization; inhibition, % (no concentration beside the values); in the data active = inhibition mostly above about 10%, no sharp cut-off; inactive = mostly below about 6.7%
LANA DNA inh – KSHV C-LANA DNA binding inhibition. MBP-C-LANA/FAM-LBS DNA binding, fluorescence polarization. inhibition, % at 9 µM. hit rate 0.078% among 340,000. AID 504423;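 active = highest replicate inhibition at or above 60% at 9 µM, even if other replicates fall short; inactive = all replicates below 60% inhibition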;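 also: 0% = neutral control wells and 100% = 4 µM acridine orange control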
Cardiac RTF inh – cardiac RTF calcium desensitization; inhibition, % at 7.15 µM; AID 493244; IANBD-labeled cardiac RTF, Ca2+ fluorescence; P19429+P45379; hit rate 0.12% among 340,000;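 active = inhibition above the mean inhibition of all tested compounds plus 3 SD, cut at about 17% in these data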;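 also: assay run at fixed EC70 calcium of 1.6 mM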
RTF inh confirm – cardiac RTF calcium sensitivity inhibition, confirmation; inhibition, % at 7.15 µM; hit rate 8% among 360; shares compounds with Cardiac RTF inh; reconstituted cardiac thin filaments, calcium sensitivity fluorescence; in the data active = inhibition above about 18%
Keap1 Kelch bind – binds and thermally shifts human Keap1 Kelch domain. shares compounds with Keap1 Nrf2 FP. Keap1 Kelch thermal shift, delta Tm; active compounds read high. max delta Tm, degrees C. hit rate 8% among 400. AID 651823; in the data active = max delta Tm above about 0.48 degrees C
Sypro dye melt – shifts Sypro Orange melt without protein, a false positive | shares compounds with Keap1 Nrf2 FP | Sypro Orange dye-only thermal melt, no protein, delta Tm; top dose 26 µM | delta Tm, degrees C (test concentration not listed) | 140 tested, under 10 active;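 active = at highest dose tested, delta Tm positive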
Numbers without * were called inactive; i = inactive; . = no result given; + = active, no number; ! = not active in a repeat.

SMILES | cardiac RTF act | Keap1 Nrf2 FP | LANA-H2B inh | LANA DNA inh | Cardiac RTF inh | others
COc1ccc2c3c([nH]c2c1)C(C)=NCC3 | 19 | -1 | -20 | 0 | -4
COc1ccc(-n2c(CNCCc3ccc(C)cc3)nc3ccccc3c2=O)cc1 | 1 | 36* | 2 | 18 | -3 | Keap1 Kelch bind=-0.19;Sypro dye melt=-28
Cc1cc(C(=O)N2CCC3(CC2)OCCO3)cs1 | 0 | -5 | 1 | 0 | -9
Cc1ccccc1-n1c(O)c(/C=C2/C(c3ccccc3)=Nc3ccccc32)c(=O)[nH]c1=O | -3 | -3 | -1 | 3 | -5
CN1/C(=C\C=C2C(=O)NC(=S)NC2=O)C(C)(C)c2ccccc21 | 433* | -7 | . | -1 | i
Cc1cc(C(=O)OCC(=O)Nc2ccc(F)cc2F)c(C)n1C1CC1 | 0 | 0 | 146* | -2 | -14
Cc1ccccc1N1C(=O)/C(=C/c2ccco2)C(=O)NC1=S | . | . | 26* | . | .
O=C(O)c1cccc2c1NC(C(=O)O)C1CC(Sc3ccccc3[N+](=O)[O-])C(Cl)C21 (configuration not stated) | -37 | 31* | . | 132* | 56* | Keap1 Kelch bind=1*
O=[N+]([O-])c1ccc(N2CCCCCC2)c2nonc12 | 316* | -42 | -16 | 49 | -456
CCC/C=N/O | -4 | 1 | 32* | -1 | -4
NCC1(CC(=O)O)CCCCC1 | . | . | 0 | . | .
Cc1cccc(-n2c(O)c(/C=C/C=Nc3ccccc3)c(=O)[nH]c2=O)c1 | 77* | -122 | -57 | -18 | -100
Cc1cc(OC(C)C(=O)N[C@H](C(=O)O)c2ccccc2)c2c3c(c(=O)oc2c1)CCC3 (some centres not stated) | 10 | -1 | 1 | -1 | 0
CCN1C(=O)NC(=O)/C(=C\c2cn(CC(=O)N3CCCCC3)c3ccccc23)C1=O | 2 | 21* | 3 | 37 | -3 | Keap1 Kelch bind=-0.11
CCOC(=O)c1ccc(N2C(=O)CC(N3CC=C(c4ccc(F)cc4)CC3)C2=O)cc1 (configuration not stated) | 4 | -1 | -13 | 1 | -1
O=C1Nc2ccc(Br)cc2C(c2ccccc2Cl)=NC1O (configuration not stated) | -3 | -1 | -5 | 3 | 1
Cc1nn(Cc2ccccc2)c(C)c1C(=O)O | 3 | 3 | -2 | -1 | -2
NC(=O)c1ccc(OCCC(O)N2CC=C(c3ccc(F)cc3)CC2)cc1 (configuration not stated) | -2 | 0 | -5 | -1 | 95* | RTF inh confirm=-4
CC1C(c2ccccc2)OC(=O)N1C (configuration not stated) | 4 | 2 | . | 0 | -2
CC(C)(C)n1cc(C(=O)c2ccc3ccccc3c2O)cn1 | 6 | -7 | 6 | 1 | -4
CC1=CC(=O)NP(=O)(Oc2ccc3ccccc3c2)N1 (configuration not stated) | -4 | -4 | 0 | 1 | -1
CCOC(=O)Cc1csc(NC(=O)c2c(O)c3ccccc3n(CCC(C)C)c2=O)n1 | -4 | 0 | 15* | 0 | 6
CCCCCCCCC(=O)NCc1ccc(O)c(OC)c1 | 3 | -1 | -11 | 1 | 19* | RTF inh confirm=-3
O=C1NC(=O)N(Cc2ccccc2)C(=O)/C1=C\c1ccco1 | 11 | -8 | -3 | 17 | -8
O=[N+]([O-])c1ccc(Cl)c(Cl)c1Cl | -1 | 1 | 24* | -1 | -11
SMILES | cardiac RTF act | Keap1 Nrf2 FP | LANA-H2B inh | LANA DNA inh | Cardiac RTF inh | others
O=c1cc(C(F)(F)F)c2cc3c4c(c2o1)CCCN4CCC3 | 545* | 14* | 5 | 19 | i | Keap1 Kelch bind=-0.05
CCOC(=O)c1c(/N=C/c2c(O)n(-c3cccc(C)c3)c(=O)[nH]c2=O)sc2c1CCCC2 | -3 | 72* | -3 | 9 | -2 | Keap1 Kelch bind=-0.08
Fc1ccc(C(OCCN2CCN(CCCc3ccccc3)CC2)c2ccc(F)cc2)cc1 | -3 | 0 | -2 | 2 | 17* | RTF inh confirm=-2
CC1CCCN(C(=O)CCl)C1 (configuration not stated) | 4 | 1 | 3 | 4 | -1
c1ccc(CCCN2CCN(CCOC(c3ccccc3)c3ccccc3)CC2)cc1 | 0 | -5 | 2 | 0 | -14
CC(C)COC(=O)c1ccccc1C(=O)OCC(C)C | 14 | -4 | 0 | 2 | -4
S=P(Nn1cnnc1)(c1ccccc1)c1ccccc1 | 0 | 2 | -7 | 1 | 7
CN(C)C(=O)Oc1ccc(OCc2n(C)c3ccccc3[n+]2C)cc1 | -4 | 5 | -3 | 0 | -1
CCN(CC)c1ccc(/C=C2\C(=O)NC(=S)N(c3ccc(OC)cc3OC)C2=O)o1 | 76* | -21 | -3 | -32 | -101
Cc1cc(C)c(C(=O)N2CCC3(CC2)OCCO3)c(C)c1 | 5 | -2 | 28* | -2 | -3
CC1=C[C@@H]2c3cccc4[nH]cc(c34)C[C@H]2N(C)C1 | 36* | 14* | 2 | 17 | -40 | Keap1 Kelch bind=0
CC1=NCCc2c1[nH]c1cc(O)ccc21 | 334* | 102* | 142* | 168* | -432 | Keap1 Kelch bind=-0.16;Sypro dye melt=-36
CC1(C)OC(c2ccccc2)=C/C(=C/C=C2C(=O)NC(=S)NC2=O)O1 | . | . | -1 | . | .
CCn1cc(C=C2C(=O)NC(=O)NC2=O)c2ccccc21 | 1 | 21* | -7 | 29 | -4 | Keap1 Kelch bind=-0.08
Nc1c(Br)cc([N+](=O)[O-])cc1[N+](=O)[O-] | -4 | 2 | 26* | 0 | 1
CCOC(=O)c1sc(/N=C/c2c(O)n(-c3cccc(C)c3)c(=O)[nH]c2=O)c(C#N)c1C | 11 | -16 | -5 | -8 | -21
FC(F)(F)/C(=N\P(=S)(N1CCOCC1)N1CCOCC1)N1CCOCC1 | 1 | -4 | -1 | -2 | -18
COc1cc(/C=C(/C)[N+](=O)[O-])ccc1OCc1ccccc1Cl | -3 | -2 | -1 | 0 | -5
COCCNC(=O)Cn1cc(/C=C2\C(=O)NC(=O)N(c3cccc(C)c3C)C2=O)c2ccccc21 | 3 | 20* | -18 | 53 | -10 | Keap1 Kelch bind=-0.22;Sypro dye melt=-30
OC(CN1CCOCC1)c1csc2ccccc12 (configuration not stated) | 8 | 7 | 8 | 1 | -1
COc1cccc(NC(=O)N2CCC3(CC2)OCCO3)c1 | 3 | 1 | -2 | 0 | -6
COc1ccc(N2C(=O)/C(=C/c3ccc(N(C)C)o3)C(=O)NC2=S)cc1 | 55* | -6 | -21 | 0 | -67
CN(C)[C@@H]1C(=O)C(C(N)=O)=C(O)[C@@]2(O)C(=O)C3=C(O)c4c(O)cccc4[C@@](C)(O)[C@H]3[C@H](O)[C@@H]12 | -18 | -2 | -12 | 124* | 20*!
CC[C@H](C)/C=C(C)/C=C/C1=CC2=C(Cl)C(=O)[C@](C)(OC(C)=O)C(=O)C2=CO1 | -35 | -9 | . | 23 | 39* | RTF inh confirm=21*

Screening results from PubChem.
